# The supplement of paper PMC8728848
# The full list was thinned out, with the strongest signals kept by preference.
# B1: PX9937I-bfa-538-26-538 (Bacteroides fragilis) (protein)
# chain: DKLDLSPIDYYGSGSYWKTEAQATAYIDGIHKHLRDAAWQHTITFGELRGGRFITGASSDGMGVSNGDIILQNFDETHTGVSKFGDLFGRITNLNLFIARVTDATYLSDEMKNFYLGEVYGLRAFYYFDLYRIYGGVPLRLTADVVEGVIDPNKLYMARSTPKEVMTQIKSDLNKSMEYFGNMNDFDPYKRGKKVYWSKAATECLMGEVYLWTSKVTTGDDVANPADLTIAKTHLESVLNNYNLKMLDDFSQVFNAKNKANDEIIFAIRFLEGEATNSNGTFTYNVGTGSTKNRYQANGEVFGDALDIQNTGNQTYEYNKAVYQNFDDADTRKEATFIASYNKDGKTGELSLYGTHVRKNIGYVNAQGARVYCGDYIFYRLPWVYLTLAEIANMEGDNAAVAKYINLVRKRAYGNAWDETLYAYPETADFTTNELAILHEKDKEFIQEGQRWWDLRRMTLTKGGTPLVFCKEGSLLGDAPILNKSTEAHKLLWPIEKTMLNKDPALEQTPGYK
# Assays:
# Test in all cases: glycan array binding signal (z-score within array); higher = stronger binding
# Settings in all cases: glycan notation: IUPAC condensed, linker removed
# [1] = target: Fuc(a1-2)Gal(b1-3)GlcNAc(b1-2)Man(a1-3)[Fuc(a1-2)Gal(b1-3)GlcNAc(b1-2)Man(a1-6)]Man(b1-4)GlcNAc(b1-4)GlcNAc
# How it was run: (§1)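 The Consortium for Functional Glycomics database supplied 3228 glycan arrays, of which those lacking an available protein sequence were dropped. The binding signal, a within-array Z-score, was averaged across arrays of the same protein sequence and across linkers. Negative scores can be read as non-binding.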
# [2] = target: Fuc(a1-2)Gal(b1-4)GlcNAc(b1-2)Man(a1-3)[Fuc(a1-2)Gal(b1-4)GlcNAc(b1-2)Man(a1-6)]Man(b1-4)GlcNAc(b1-4)GlcNAc
# How it was run: as §1
# [3] = target: Fuc(a1-2)Gal(b1-4)GlcNAc(b1-2)Man(a1-3)[Fuc(a1-2)Gal(b1-4)GlcNAc(b1-2)Man(a1-6)]Man(b1-4)GlcNAc(b1-4)[Fuc(a1-6)]GlcNAc
# How it was run: as §1
# [4] = target: Fuc(a1-2)Gal(b1-4)GlcNAc(b1-2)[Fuc(a1-2)Gal(b1-4)GlcNAc(b1-4)]Man(a1-3)[Fuc(a1-2)Gal(b1-4)GlcNAc(b1-2)Man(a1-6)]Man(b1-4)GlcNAc(b1-4)GlcNAc
# How it was run: as §1
# [5] = target: Fuc(a1-2)Gal(b1-4)[Fuc(a1-3)]GlcNAc
# How it was run: as §1
# [6] = target: Fuc(a1-2)Gal6S(b1-4)Glc6S
# How it was run: as §1
# [7] = target: Fuc(a1-2)[Gal(a1-3)]Gal(b1-4)GlcNAc(b1-3)[Fuc(a1-2)[Gal(a1-3)]Gal(b1-4)GlcNAc(b1-6)]GalNAc
# How it was run: as §1
# [8] = target: Fuc(a1-2)[GalNAc(a1-3)]Gal(b1-4)GlcNAc(b1-3)GalNAc
# How it was run: as §1
# [9] = target: Fuc(a1-2)[GalNAc(a1-4)]Gal(b1-4)GlcNAc
# How it was run: as §1
# [10] = target: Fuc(a1-3)[Gal(b1-4)]GlcNAc(b1-2)Man(a1-3)[Fuc(a1-3)[Gal(b1-4)]GlcNAc(b1-2)Man(a1-6)]Man(b1-4)GlcNAc(b1-4)GlcNAc
# How it was run: as §1
# [11] = target: Gal(a1-3)Gal(b1-3)GlcNAc
# How it was run: as §1
# [12] = target: Gal(a1-3)Gal(b1-3)GlcNAc(b1-2)Man(a1-3)[Gal(a1-3)Gal(b1-3)GlcNAc(b1-2)Man(a1-6)]Man(b1-4)GlcNAc(b1-4)GlcNAc
# How it was run: as §1
# [13] = target: Gal(a1-3)Gal(b1-3)GlcNAc(b1-6)GalNAc
# How it was run: as §1
# [14] = target: Gal(a1-3)Gal(b1-3)[Fuc(a1-4)]GlcNAc(b1-2)Man(a1-3)[Gal(a1-3)Gal(b1-3)[Fuc(a1-4)]GlcNAc(b1-2)Man(a1-6)]Man(b1-4)GlcNAc(b1-4)GlcNAc
# How it was run: as §1
# [15] = target: Gal(a1-3)Gal(b1-4)GlcNAc
# How it was run: as §1
# [16] = target: Gal(a1-3)Gal(b1-4)GlcNAc(b1-3)GalNAc
# How it was run: as §1
# [17] = target: Gal(a1-4)Gal(b1-3)GlcNAc(b1-2)Man(a1-3)[Gal(a1-4)Gal(b1-3)GlcNAc(b1-2)Man(a1-6)]Man(b1-4)GlcNAc(b1-4)GlcNAc
# How it was run: as §1
# [18] = target: Gal(b1-3)GalNAc(a1-3)[Fuc(a1-2)]Gal(b1-4)GlcNAc
# How it was run: as §1
# [19] = target: Gal(b1-3)GalNAc(b1-4)[Neu5Ac(a2-3)]Gal(b1-4)Glc
# How it was run: as §1
# [20] = target: Gal(b1-3)GlcNAc(b1-3)Gal(b1-4)GlcNAc(b1-3)Gal(b1-4)GlcNAc(b1-2)[Gal(b1-3)GlcNAc(b1-3)Gal(b1-4)GlcNAc(b1-3)Gal(b1-4)GlcNAc(b1-6)]Man(a1-6)[Gal(b1-3)GlcNAc(b1-3)Gal(b1-4)GlcNAc(b1-3)Gal(b1-4)GlcNAc(b1-2)Man(a1-3)]Man(b1-4)GlcNAc(b1-4)[Fuc(a1-6)]GlcNAc
# How it was run: as §1
# [21] = target: Gal(b1-3)[Fuc(a1-4)]GlcNAc(b1-6)GalNAc
# How it was run: as §1
# [22] = target: Gal(b1-3)[Neu5Ac(b2-6)]GalNAc
# How it was run: as §1
# [23] = target: Gal(b1-4)GlcNAc(b1-2)Man(a1-3)[Gal(b1-4)GlcNAc(b1-2)Man(a1-6)][Gal(b1-4)GlcNAc(b1-4)]Man(b1-4)GlcNAc(b1-4)[Fuc(a1-6)]GlcNAc
# How it was run: as §1
# [24] = target: Gal(b1-4)GlcNAc(b1-3)Gal(b1-4)Glc
# How it was run: as §1
# [25] = target: Gal(b1-4)GlcNAc(b1-3)Gal(b1-4)GlcNAc(b1-3)Gal(b1-4)GlcNAc(b1-2)Man(a1-3)[Gal(b1-4)GlcNAc(b1-3)Gal(b1-4)GlcNAc(b1-3)Gal(b1-4)GlcNAc(b1-2)Man(a1-6)]Man(b1-4)GlcNAc(b1-4)GlcNAc
# How it was run: as §1
binder,measurement,setting,value
B1,glycan array binding signal (z-score),[1],5.41
same,glycan array binding signal (z-score),[2],3.93
same,glycan array binding signal (z-score),[3],1.57
same,glycan array binding signal (z-score),[4],1.02
same,glycan array binding signal (z-score),[5],-0.821
same,glycan array binding signal (z-score),[6],2.55
same,glycan array binding signal (z-score),[7],-0.413
same,glycan array binding signal (z-score),[8],-0.541
same,glycan array binding signal (z-score),[9],1.66
same,glycan array binding signal (z-score),[10],3.92
same,glycan array binding signal (z-score),[11],0.142
same,glycan array binding signal (z-score),[12],0.317
same,glycan array binding signal (z-score),[13],0.142
same,glycan array binding signal (z-score),[14],3.11
same,glycan array binding signal (z-score),[15],-0.994
same,glycan array binding signal (z-score),[16],-1.27
same,glycan array binding signal (z-score),[17],4.73
same,glycan array binding signal (z-score),[18],-0.45
same,glycan array binding signal (z-score),[19],-0.928
same,glycan array binding signal (z-score),[20],2.69
same,glycan array binding signal (z-score),[21],2.39
same,glycan array binding signal (z-score),[22],-0.133
same,glycan array binding signal (z-score),[23],1.11
same,glycan array binding signal (z-score),[24],0.127
same,glycan array binding signal (z-score),[25],6.36
